# Columns and labels:
# Conditions in all cases: concentration: 1 μM,replicates: in singlicate; n = 1
# AAK1 = tested on: AAK1
# ABL1-nonphosphorylated = tested on: ABL1-nonphosphorylated
# ABL1-phosphorylated = tested on: ABL1-phosphorylated
# ABL2 = tested on: ABL2
# ACVR1B = tested on: ACVR1B
# ACVR1 = tested on: ACVR1
# ACVR2A = tested on: ACVR2A
# ACVR2B = tested on: ACVR2B
# ACVRL1 = tested on: ACVRL1
# ADCK3 = tested on: T1, ADCK3
# T1 construct: gene CABC1
# ADCK4 = tested on: ADCK4
# AKT1 = tested on: AKT1
# AKT2 = tested on: AKT2
# AKT3 = tested on: AKT3
# ALK = tested on: ALK
# AMPK-alpha1 = tested on: T2, AMPK-alpha1
# T2 construct: gene PRKAA1
# AMPK-alpha2 = tested on: T3, AMPK-alpha2
# T3 construct: gene PRKAA2
# ANKK1 = tested on: ANKK1
# ARK5 = tested on: T4, ARK5
# T4 construct: gene NUAK1
# ASK1 = tested on: T5, ASK1
# T5 construct: gene MAP3K5
# 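Also: KINOMEscan kinase panel screen.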
Structure (SMILES),%Inh (AAK1) [%],%Inh (ABL1-nonphosphorylated) [%],%Inh (ABL1-phosphorylated) [%],%Inh (ABL2) [%],%Inh (ACVR1B) [%],%Inh (ACVR1) [%],%Inh (ACVR2A) [%],%Inh (ACVR2B) [%],%Inh (ACVRL1) [%],%Inh (ADCK3) [%],%Inh (ADCK4) [%],%Inh (AKT1) [%],%Inh (AKT2) [%],%Inh (AKT3) [%],%Inh (ALK) [%],%Inh (AMPK-alpha1) [%],%Inh (AMPK-alpha2) [%],%Inh (ANKK1) [%],%Inh (ARK5) [%],%Inh (ASK1) [%]
Cl.Oc1cc(-c2nc(-c3ccccc3)[nH]c2-c2ccncc2)ccc1Cl [SB-386023],58,56,32,44,72,14,0,71,0,0,10,0,0,0,0,3,0,0,0,12
COc1ccc(C[C@@H](CN)NC(=O)c2cc(Br)c(-c3ccnc4[nH]ccc34)s2)cc1.Cl.Cl [GSK1389063],48,15,41,31,0,24,13,48,0,50,97.6,94.4,–,91.9,63,91.4,89,5,96.8,0
Cl.Cl.NC[C@H](Cc1ccc(C(F)(F)F)cc1)NC(=O)c1cc(Br)c(-c2ccnc3[nH]ccc23)s1 [GSK1487252],38,0,4,18,0,0,0,0,0,12,95.5,88,–,79,29,78,70,0,37,0
CC(C)N1C(=O)Cc2cc(Nc3ncc(C(F)(F)F)c(NCc4cccc(S(C)(=O)=O)c4)n3)ccc21,27,43,0,4,0,13,16,51,0,0,9,0,0,0,0,0,0,38,62,0
Cc1ccc2c(-c3ccncc3)c(-c3ccc(F)cc3)nn2c1.Cl [GW461484],10,0,0,0,62,16,0,18,0,24,17,0,1,17,9,11,1,21,13,0
CN(C)CC(O)COc1ccc(Nc2nccc(-c3cnn4nc(N5CCOCC5)ccc34)n2)cc1 (centres unmarked) [GW767488],88,48,29,42,37,72,18,0,0,13,–,0,0,1,35,4,0,33,25,9
CNC(=O)c1ccccc1Sc1ccc2c(/C=C/c3ccccn3)n[nH]c2c1,47,–,–,88,21,0,0,0,0,0,0,0,0,0,2,15,4,0,2,0
C[C@@H]1CCN(C(=O)CC#N)C[C@@H]1N(C)c1ncnc2[nH]ccc12,0,4,0,0,19,0,0,3,0,0,0,0,0,0,5,0,0,0,0,0

# From publication PMC5540273 (PLoS ONE, 2017)
